Compounds with a hit are over-represented: about 5.7% of the library has one in this group of screens.
hcDAF12 agonist: activates DAF-12 receptor from parasite H. contortus; HEK293 hcDAF-12 lit1-tk-luc reporter, luminescence; 0% DMSO, 100% Δ7-dafachronic acid; activation, % at 6.8 µM; hit rate 1.4% among 370,000;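 active = activation above the mean of all tested compounds plus 3 SD, cut at about 5.5% in these data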;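 also: 100% = response to 3 µM Δ7-dafachronic acid high control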
hgDAF-12 ag: agonists of H. glycines DAF-12 nuclear receptor; hit rate 1.8% among 370,000; activation, % at 6.8 µM; AID 687014; HEK293 GAL4-hgDAF12 UAS-luciferase reporter, agonist luminescence; normalized to butyrate control;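 active = activation above a cutoff set at the mean of all screened compounds plus 3 SD, cut at about 10% in these data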;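 also: 0% = DMSO wells and 100% = sodium butyrate wells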
DAX1 inh-1: NR0B1 (DAX1) inhibition | P51843 | HEK293 Gal4-DAX1 luciferase reporter, luminescence | inhibition, % at 6.75 µM | hit rate 0.99% among 340,000 | AID 504766;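 active = inhibition above the mean over all tested compounds plus 3 SD, cut at about 4.2% in these data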;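 also: 0% = DAX1-transfected cells with DMSO and 100% = empty-vector control cells with DMSO; inhibition shows as a rise in luminescence from relieved DAX1 repression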
AHR act: activators of human aryl hydrocarbon receptor. P35869. AID 2796. AHR-responsive luciferase reporter cells, luminescence. activation, % at 5 µM. hit rate 2.5% among 320,000; in the data active = activation above about 47%;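 also: 0% = vehicle wells and 100% = reference agonist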
Target sequence (P35869 whole entry, looked up): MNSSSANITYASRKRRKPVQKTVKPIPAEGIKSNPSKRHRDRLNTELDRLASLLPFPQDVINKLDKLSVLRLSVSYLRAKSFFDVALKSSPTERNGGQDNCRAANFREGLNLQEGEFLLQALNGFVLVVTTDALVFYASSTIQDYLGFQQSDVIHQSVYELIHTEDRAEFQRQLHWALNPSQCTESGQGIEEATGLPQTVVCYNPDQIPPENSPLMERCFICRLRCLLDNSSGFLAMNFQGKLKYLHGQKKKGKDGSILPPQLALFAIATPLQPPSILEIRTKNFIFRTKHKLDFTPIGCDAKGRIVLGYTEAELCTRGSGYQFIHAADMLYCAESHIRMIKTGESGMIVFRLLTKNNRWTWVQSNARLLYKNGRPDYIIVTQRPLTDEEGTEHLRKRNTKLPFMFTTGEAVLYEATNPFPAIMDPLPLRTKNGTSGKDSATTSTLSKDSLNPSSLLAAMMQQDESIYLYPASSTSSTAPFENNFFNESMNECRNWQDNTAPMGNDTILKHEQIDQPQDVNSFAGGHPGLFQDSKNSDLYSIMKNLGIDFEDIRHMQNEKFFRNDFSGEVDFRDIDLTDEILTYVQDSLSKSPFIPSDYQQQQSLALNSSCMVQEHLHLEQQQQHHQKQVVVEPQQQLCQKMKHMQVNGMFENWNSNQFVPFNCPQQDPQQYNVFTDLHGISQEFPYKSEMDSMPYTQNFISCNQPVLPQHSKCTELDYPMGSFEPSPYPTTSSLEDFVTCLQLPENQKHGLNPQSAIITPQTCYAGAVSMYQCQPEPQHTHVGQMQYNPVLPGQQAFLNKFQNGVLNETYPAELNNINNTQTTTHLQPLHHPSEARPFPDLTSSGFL
DAX1 inh-2: blocks DAX1 repression of SF-1 activated StAR promoter | HEK293T StAR-luciferase reporter, SF-1/DAX-1 repression relief | inhibition, % at 6.8 µM | hit rate 1.1% among 370,000 | AID 652010;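 active = inhibition above the mean over all tested compounds plus 3 SD, cut at about 3.6% in these data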;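 also: 0% = DAX-1 cells with DMSO and 100% = cells lacking DAX-1 with DMSO; higher inhibition means more luminescence from relief of DAX-1 repression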
ssDAF12 agonist: activates DAF-12 receptor from parasite S. stercoralis; hit rate 1% among 370,000; activation, % at 6.8 µM; HEK293 ssDAF-12/GRIP1 lit1-tk-luc reporter, luminescence; % of 3 µM dafachronic acid response;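 active = activation above the mean over all tested compounds plus 3 SD, cut at about 0.9% in these data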;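 also: 0% = DMSO-only wells and 100% = 3 µM delta7-dafachronic acid wells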
An asterisk follows results filed as active; . = no result shown.

SMILES	hcDAF12 agonist	hgDAF-12 ag	DAX1 inh-1	AHR act	DAX1 inh-2	ssDAF12 agonist
CCOC(=O)c1cc(C(=O)OCC)c2cc(Br)ccc2n1	-2.0	-0.3	0.8	-1.5	0.1	-1.7
COC(=O)c1ccc(NC(=O)CSc2n[nH]c(-c3ccncc3)n2)cc1	-1.3	1.0	-0.9	-2.3	0.4	-1.1
COc1ccc(-c2cc(OC)c3ccccc3n2)cc1	3.9	1.4	1.6	59.9*	0.3	-0.8
CN[C@H]1C[C@H]2c3[nH]c4cccc(-c5cccc(C)c5)c4c3CCN2C(=O)[C@H]1[C@H](C)O	-1.4	1.0	.	.	0.2	-1.7
CCN(CC)CCn1c2c(c(SCC(=O)Nc3nc4ccccc4s3)nc1=O)CCC2	5.8*	8.1	-0.6	14.3	3.5	0.2
Cc1ccc(-c2noc(C3CCCN(S(=O)(=O)c4ccc5ccccc5c4)C3)n2)o1 (configuration not stated)	-1.4	1.6	-0.8	-2.0	-0.1	-1.4
Cc1ccnc(NC(=O)c2ccc(S(=O)(=O)c3ccccc3)cc2)c1	-1.8	-2.5	-1.7	-3.4	-0.1	-2.2
CC1CC(C)CN(C(=O)c2cc3ccccc3o2)C1 (configuration not stated)	1.7	5.5	0.1	58.0*	2.8	-1.0
Cc1cc2cc3c(cc2nc1SCC(=O)Nc1nc(C)c(C)s1)OCO3	0.2	4.4	-1.0	91.8*	0.1	-1.0
Cc1ccc2nc(SCc3nc4ccccc4c(=O)[nH]3)[nH]c2c1	4.1	11.4*	0.5	30.1	2.1	-0.6
CC(=O)O[C@H]1CC[C@@]2(C)C(CCC3C2CC[C@]2(C)OC(=O)CCC32)C1 (some centres not stated)	-0.6	-0.1	5.0*	-1.7	1.1	-1.0
Cc1cccc(C)c1OCC(=O)N1CCc2ccccc2C1	-2.0	-1.1	0.0	-7.8	-0.2	-1.8
Cc1ccc2[nH]c(O)c(N=O)c2c1	0.8	0.3	4.9*	10.8	0.2	-0.4
COc1ccc(-c2nn(-c3ccccc3)cc2C(=O)NC2CC2)cc1	-2.8	-1.4	0.5	7.3	1.4	-0.9
CC(C)n1c(=N)c(C(=O)NCCc2ccccc2)cc2c(=O)n3ccccc3nc21	1.8	5.9	-0.6	0.5	-0.4	-0.9
CC1(C(=O)NCc2ccccc2)Cc2c(-c3cccc(C(F)(F)F)c3)ccnc2O1 (configuration not stated)	-1.7	0.1	.	.	-0.9	-0.9
CC(C)(C)c1ccc(C(=O)Oc2ccc3c(c2)OCC3=O)cc1	0.9	1.2	-0.8	2.0	-0.2	-1.3
Cc1cccc(C)c1NC(=O)C1CCCN(CCCc2ccccc2)C1 (configuration not stated)	0.0	-1.0	0.6	.	-0.2	-1.3
CS(=O)(=O)Nc1ccc(C(=O)Nc2ccc3ccccc3c2)cc1	3.9	11.3*	1.9	10.4	1.8	1.3*
Cc1noc(C)c1NC(=O)N(C)C[C@H]1OCc2cnnn2CCCC(=O)N([C@H](C)CO)C[C@@H]1C	3.2	1.4	1.1	.	1.1	1.3*
Oc1ccccc1-c1n[nH]c(=S)n1Cc1ccccc1	5.2	-0.9	1.4	20.7	0.0	1.5*
COC1CCN(C(=O)C2CCC(=O)N(C3CCCCCC3)C2)CC1 (configuration not stated)	6.3*	5.0	0.6	0.4	0.7	0.0
O=C1c2ccccc2NC(c2ccc(-c3ccccc3F)o2)N1O (configuration not stated)	0.3	7.1	2.4	53.7*	0.7	-0.6
Cc1ccc2cn[nH]c2c1[N+](=O)[O-]	5.6*	0.8	4.9*	39.2	0.5	-0.1
COc1ccccc1C(=O)NCCC(=O)N1CC(=O)Nc2ccccc21	0.3	4.8	0.7	16.8	0.5	-1.1
SMILES	hcDAF12 agonist	hgDAF-12 ag	DAX1 inh-1	AHR act	DAX1 inh-2	ssDAF12 agonist
O=C1CN(C(=O)NCC(=O)N[C@H](Cc2ccccc2)C(=O)O)c2ccccc2N1	0.2	2.7	1.0	3.2	1.0	-1.5
Cc1ccc2c(c1)N1C(=O)c3ccccc3C1C1=C(CC(C)(C)CC1=O)N2 (configuration not stated)	-1.8	-3.5	-1.3	49.7*	-0.2	-1.6
Cc1cc2nc(-c3ccc(SCC(=O)Nc4ccc(S(=O)(=O)N5CCCC5)cc4)nc3)[nH]c2cc1C	3.5	10.3	-0.2	31.7	3.7*	-0.1
CCOC(=O)[C@]12CCC=C1N(CCC1=CCCCC1)C(=O)[C@H](CC(=O)N1CCSCC1)C2	-1.3	-1.7	.	.	4.1*	-1.1
COc1ccc(S(=O)(=O)N2CCN(CC(=O)Nc3c(C)n[nH]c3C)CC2)cc1OC	0.1	-2.0	1.3	-2.2	-0.4	-0.8
CC(=O)c1cccc(Nc2ccc(-c3ccccc3F)nn2)c1	4.0	9.1	0.3	12.8	3.8*	-1.2
O=c1cc(-c2ccccc2Cl)c2c([nH]1)CCC2	-0.5	0.9	0.1	-1.2	0.1	-1.4
C/C(=N\Nc1nc2c(s1)CCCC2)c1ccc(Cl)cc1	6.3*	5.8	2.0	22.9	0.5	-0.1
CCc1c(C)nc(SCC(=O)NNC(=O)c2ccco2)[nH]c1=O	6.0*	2.1	1.1	1.7	1.3	-0.2
CCOC(=O)N1CCN(C(=O)CSc2nc(=O)n3cc(C)ccc3n2)CC1	-1.5	0.7	-0.2	6.4	-0.4	-1.2
O=C(NNC(=O)c1cc2cc3ccccc3nc2s1)c1cccc(Cl)c1	-0.2	0.8	0.0	48.4*	-0.2	-1.1
O=[N+]([O-])c1ccc(Sc2cccc3cccnc23)c([N+](=O)[O-])c1	-2.0	-5.0	-1.3	7.8	-3.1	-0.6
Cc1ccnc(N/N=C/c2ccco2)n1	2.9	4.8	2.8	3.0	1.4	-1.2
Fc1cccc(CNc2ncnc3cc(Cl)ccc23)c1F	1.7	-1.8	-1.5	48.5*	-1.2	-1.0
O=S(=O)(c1ccccc1)c1cnc(-c2cccnc2)nc1-c1ccc(Cl)c(Cl)c1	-0.5	1.5	0.6	0.1	-0.3	1.6*
O=c1c2ccccc2nnn1COc1ccc(F)cc1Cl	1.3	4.3	0.3	-2.3	0.3	-1.5
COC(=O)c1ccc(NC(=S)N2CCN(CCO)CC2)cc1	-2.8	0.2	-1.2	2.7	0.2	-1.6
O=C(c1csc2c1CCCC2)N1CCN(c2ccccc2)CC1	3.4	6.2	-1.0	2.7	0.9	1.1*
O=C(N/N=C/c1ccccn1)c1cc(C2CC2)nc2ccccc12	.	.	-0.5	7.8	.	.
CCOc1ccc(S(=O)(=O)Nc2cccc(-c3ccc(N4CCCCCC4)nn3)c2)cc1	-0.1	4.2	0.4	2.3	0.0	-0.8
Cc1ccc(S(=O)(=O)NC2(C(=O)O)CCCC2)cc1	0.7	-2.9	1.0	.	-0.9	-1.3
CN1C(=O)[C@@]2(O[C@H]3C=CC=CN3C3=C2C(=O)CCC3)c2cccc(Br)c21	-2.0	-1.7	.	.	-0.8	0.9*
COc1ccc(CNC(=O)[C@H](NC(=O)C2CCN(C(=O)[C@@H](N)CCSC)CC2)C(C)C)cc1	-0.7	-2.6	1.6	0.8	0.0	-1.5
O=C(Nc1ccccc1Cl)Oc1ccc(Cl)cc1Cl	-1.1	0.0	-0.7	50.4*	-0.3	-1.3
COC(=O)CC1(c2ccc(OC)cc2)C(=O)c2ccccc2C1=O	0.9	-0.3	7.1*	2.0	0.3	-2.4
CCc1ccc(N(CC(=O)N2CCOCC2)S(C)(=O)=O)cc1	-0.3	-3.2	6.7*	-0.5	0.0	-0.9
